Records with an inconclusive call do not appear. Active and inactive are the calls of the source. Calls come from the whole dose curve; as a rule, active = well fitted curve in the direction sought with a large enough effect; inconclusive = small, poorly fitted or top-dose-only effect, or another doubt; inactive = no such curve, though single readings can be large; an effect the other way counts as inactive or inconclusive. *1 amine or outer side, *2 acyl side, *3 side chain or, on linkers, in order; H or OH if unused. Where a SMILES comes first, the peptide text is derived from it. Bridges are numbered along the chain shown (N, C = ends). X6 = O=C(CCC[*:2])[*:1]
Key:
[1] = test system: NIH3T3; assay: qHTS assay to identify novel small-molecules to repurpose for Merkel cell carcinoma treatment (AID 1296009); conditions: MCC and control cell lines, CellTiter-Glo viability, 72 h; at 44.8 µM (top of the series) unless noted; note: nearly all actives have a fitted effect of over 60% in size
How it was run: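 Cell viability, measured as CellTiter-Glo luminescence, was normalized between DMSO and no-cell wells. The cells had been exposed to 8- or 11-point compound dilutions for 72 hr at 37 degree celsius.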

[2] = test system: C33A; assay: Primary qHTS to identify gynecologic anti-cancer compounds using libraries of approved drugs and bioactive compounds (AID 1345084); conditions: Gynecologic cancer cell panel viability, ATPlite luminescence, 48 h; series mostly up to 57.5 µM; note: % is set by controls: 0 for no effect and ±100 for the full control effect; nearly all actives have a fitted effect of over 55% in size
How it was run: (§1)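 Measured: luminescence after ATPlite addition (15 min, RT). Exposure: 48 h, 37 C, 5% CO2.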

[3] = test system: CAOV3; assay: as above; conditions: Gynecologic cancer cell panel viability, ATPlite luminescence, 48 h; series mostly up to 57.5 µM
How it was run: as §1

[4] = test system: CASKI; assay: as above; conditions: Gynecologic cancer cell panel viability, ATPlite luminescence, 48 h; series mostly up to 57.5 µM
How it was run: as §1

[5] = test system: Es-2; assay: as above; conditions: Gynecologic cancer cell panel viability, ATPlite luminescence, 48 h; series mostly up to 57.5 µM
How it was run: as §1

[6] = test system: HeLa; assay: as above; conditions: Gynecologic cancer cell panel viability, ATPlite luminescence, 48 h; series mostly up to 57.5 µM
How it was run: as §1

[7] = test system: Hek293T; assay: as above; conditions: Gynecologic cancer cell panel viability, ATPlite luminescence, 48 h, control line for the selectivity index; series mostly up to 57.5 µM
How it was run: as §1

CCC(C)C(=O)O[C@@H]1[C@@H](O)[C@@H](O[C@H]2O[C@H](CO)[C@@H](O)[C@H](O)[C@H]2O)O[C@H](CO)[C@H]1O (stereo not given in full)
inactive: outcome [1] inactive [at 17.4 µM] | Potency [2] | Potency [3] | Potency [4] | Potency [5] | Potency [6] | Potency [7]

CC(C)C1=CC2=CCC3[C@](C)(CCC[C@@]3(C)C(=O)O)C2CC1=O (stereo not given in full)
inactive: outcome [1] | Potency [2] | Potency [3] | Potency [4] | Potency [5] | Potency [6] | Potency [7]

CC(C)=CCCC1(C)Oc2cc3c(c4c2C2C(O4)C(C)(O)CCC21)CN(C(CCC(=O)O)C(=O)O)C3=O (stereo not given)
inactive: outcome [1] inactive [at 17.4 µM] | Potency [2] | Potency [3] | Potency [4] | Potency [5] | Potency [6] | Potency [7]

CC[C@H](C)[C@@H]1NC(=O)[C@H](Cc2ccc(OC)cc2)NC(=O)CCCSC[C@@H](C(=O)N2CCC[C@H]2C(=O)N[C@@H](CC(C)C)C(=O)NCC(N)=O)NC(=O)[C@H](CC(N)=O)NC(=O)[C@H](CCC(N)=O)NC1=O (Y(Me)IQNCPLG-NH2; linker N-5 via X6)
inactive: outcome [1] | Potency [2] | Potency [3] | Potency [4] | Potency [5] | Potency [6] | Potency [7]

COc1ccc(C(OC2OC(CO)C(O)C(O)C2O)C(C)O)cc1 (stereo not given)
inactive: outcome [1] | Potency [2] | Potency [3] | Potency [4] | Potency [5] | Potency [6] | Potency [7]

O=C(O)c1cnn(-c2nc3cc(OC(F)(F)F)c(Cl)cc3[nH]2)c1
inactive: outcome [1] | Potency [2] | Potency [3] | Potency [5] | Potency [6] | Potency [7]

C=C1CCC2C(C)(C)CC(=O)CC2(C)C1CCC(C)CCOC(C)=O (stereo not given)
inactive: outcome [1] | Potency [2] | Potency [3] | Potency [4] | Potency [5] | Potency [6] | Potency [7]

CC(=O)[C@@H]1CC[C@]2(C(=O)O)CC[C@]3(C)C(CCC4[C@@]5(C)CC[C@H](O)C(C)(C)C5CC[C@]43C)C12 (stereo not given in full)
inactive: outcome [1] inactive [at 17.4 µM] | Potency [2] | Potency [3] | Potency [4] | Potency [5] | Potency [6] | Potency [7]

CC(=O)O[C@@]1(C)C[C@@H](O)[C@]2(O)C=CO[C@@H](O[C@@H]3O[C@H](CO)[C@@H](O)[C@H](O)[C@H]3O)[C@@H]21
inactive: outcome [1] inactive [at 17.4 µM] | Potency [2] | Potency [3] | Potency [4] | Potency [5] | Potency [6] | Potency [7]

Cc1cc(N2CCCCC2)nc2ccccc12
inactive: outcome [1] | Potency [2] | Potency [3] | Potency [4] | Potency [5] | Potency [6] | Potency [7]

C[C@]1(OC(=O)/C=C/c2ccccc2)C[C@H](O)[C@]2(O)C=CO[C@@H](O[C@@H]3O[C@H](CO)[C@@H](O)[C@H](O)[C@H]3O)C12 (stereo not given in full)
inactive: outcome [1] inactive [at 17.4 µM] | Potency [2] | Potency [3] | Potency [4] | Potency [5] | Potency [6] | Potency [7]

COC(=O)[C@H](OC(C)=O)[C@H]1C(C)(C)C(=O)[C@H]2CC3=C4CC(=O)O[C@@H](c5ccoc5)[C@]4(C)CCC3[C@@]1(C)C2=O (stereo not given in full)
inactive: outcome [1] inactive [at 17.4 µM] | Potency [2] | Potency [3] | Potency [4] | Potency [5] | Potency [6] | Potency [7]

CC1CCC23COC(=O)C2=CC(O)CC3C1(C)CCC1=CC(=O)OC1O (stereo not given)
inactive: outcome [1] | Potency [2] | Potency [3] | Potency [4] | Potency [5] | Potency [6] | Potency [7]

CC1(C)CC(=O)N(CCCCN2CCN(c3ncccn3)CC2)C(=O)C1
inactive: outcome [1] | Potency [2] | Potency [3] | Potency [4] | Potency [5] | Potency [6] | Potency [7]

c1ccc(Cc2ncc3c(n2)CCNCC3)cc1
inactive: outcome [1] | Potency [2] | Potency [3] | Potency [4] | Potency [5] | Potency [6] | Potency [7]

CCC(C)(O)C(O)C(=O)OCc1ccc(O[C@@H]2O[C@H](CO)[C@@H](O)[C@H](O)[C@H]2O)c(OC)c1 (stereo not given in full)
inactive: outcome [1] inactive [at 17.4 µM] | Potency [2] | Potency [4] | Potency [5] | Potency [6] | Potency [7]

COc1cc(NC(=O)c2ccccn2)ccc1Cl
inactive: outcome [1] | Potency [2] | Potency [4] | Potency [5] | Potency [6] | Potency [7]

CC(C)CC1(C(=O)OCc2ccc(O[C@@H]3O[C@H](CO)[C@@H](O)[C@H](O)[C@H]3O)cc2)CC(=O)OC(C(=O)O)CC(=O)OCC2OC(O1)C(OC(=O)/C=C/c1ccc(O)cc1)C(O)C2O (stereo not given in full)
inactive: outcome [1] inactive [at 9.27 µM] | activity change, negative = cytotoxicity [2] -0.106% [at 11.6 µM] | activity change, negative = cytotoxicity [3] 1.66% [at 11.6 µM] | activity change, negative = cytotoxicity [4] -1.89% [at 11.6 µM] | activity change, negative = cytotoxicity [5] 11.3% [at 11.6 µM] | activity change, negative = cytotoxicity [6] 0% [at 11.6 µM] | activity change, negative = cytotoxicity [7] 5.47% [at 11.6 µM]

COc1cc(/C=C/C(=O)O[C@H]2[C@H](O)[C@@H](CO)O[C@@]2(CO)O[C@H]2O[C@H](COC(=O)c3ccc(O)cc3)[C@@H](O)[C@H](O)[C@H]2O)cc(OC)c1OC
inactive: outcome [1] inactive [at 17.4 µM] | Potency [2] | Potency [3] | Potency [4] | Potency [5] | Potency [6] | Potency [7]

— PubChem BioAssay (NCATS)
